According to PubChem BioAssay:
A number with no mark means an inactive call. How the calls were made is not given here.

The molecules below were run against Pantothenate synthetase (Mycobacterium tuberculosis (strain ATCC 25618 / H37Rv)) (UniProt P9WIL5) (assay: Coupled enzyme confirmation of inhibitors against recombinant Mtb PanC (AID 375;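 further: 0% = full reaction with vehicle and 100% = no enzyme background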)). Settings: coupled enzyme assay; at 10 µM, active compounds read high.
Sequence of Pantothenate synthetase (Mycobacterium tuberculosis (strain ATCC 25618 / H37Rv)) (P9WIL5 whole entry, looked up): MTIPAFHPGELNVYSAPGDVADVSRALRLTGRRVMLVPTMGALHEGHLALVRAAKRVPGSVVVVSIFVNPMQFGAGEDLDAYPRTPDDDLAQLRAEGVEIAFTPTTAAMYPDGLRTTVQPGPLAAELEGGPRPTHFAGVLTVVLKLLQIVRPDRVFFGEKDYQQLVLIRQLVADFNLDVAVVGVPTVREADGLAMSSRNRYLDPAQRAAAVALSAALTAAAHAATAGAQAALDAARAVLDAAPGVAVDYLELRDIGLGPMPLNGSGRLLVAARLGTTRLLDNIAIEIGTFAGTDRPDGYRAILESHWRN

| Compound | inhibition |
| --- | --- |
| CC(C)C[C@H]1C(=O)N2CCC[C@H]2[C@]2(O)O[C@](NC(=O)[C@@H]3C=C4c5cccc6[nH]c(Br)c(c56)CC4N(C)C3)(C(C)C)C(=O)N12 (stereo partly specified) | 4% |
| Cc1cc(C)cc(N2C(=O)C3C4C=CC(C4)C3C2=O)c1 (stereo unspecified) | 0% |
| CCOCCn1c(CN2CCN(CC)CC2)nc2c1c(=O)n(C)c(=O)n2C | 0% |
| CC(=O)c1ccc(OCC(O)CN2CCN(CCO)CC2)cc1 (stereo unspecified) | 4% |
| O=C(Nc1cccc(NC(=O)c2cccnc2)c1)c1cccnc1 | 1% |
| O=C1CC(c2cccc(Cl)c2)CC(O)=C1C=NCCCO (stereo unspecified) | 9% |
| CS(=O)(=O)N1CCc2cc(C(=O)N3CCCCC3)ccc21 | 2% |
| Cc1nnc(SCC(=O)Nc2ccc3c4c(cccc24)CC3)n1C | 0% |
| CCCSCCCNC(=O)Cn1cc2c(n1)CCC(C)C2 (stereo unspecified) | 2% |
| CCN(c1ccc2c(c1)OCO2)S(=O)(=O)c1cc(Br)cc2c1N(C(=O)C1CC1)CC2 | 0% |
| Nc1ccc(-c2ccc(N)cc2C(F)(F)F)c(C(F)(F)F)c1 | 0% |
| Cc1ccc(C(=O)NC2CC3CCCC(C2)N3C(=O)NC2CCCCC2)cc1 (stereo unspecified) | 8% |
| Cc1cc(OCC(=O)Nc2ccc3oc(-c4ccncc4)nc3c2)ccc1Cl | 0% |
| CCN1C(=O)NC(c2cc(Br)ccc2OC)C(C(=O)OC)=C1C (stereo unspecified) | 0% |
| COC(=O)c1[nH]c2ccccc2c1NS(=O)(=O)c1ccc(OC)cc1OC | 3% |
| COc1ccc(C2CC(=O)c3cnc(NC(=O)c4ccccc4OC)nc3C2)c(OC)c1 (stereo unspecified) | 8% |
